Out of some 5,500 compounds screened, about 2,000 (36%) were called active. Roughly 18% stayed inconclusive and do not appear here. Rule as the data show it: active = normalized growth mostly below about 0.91 (no sharp cut-off); inconclusive = no clear call, values can overlap the other calls; inactive = mostly above about 0.92. Some of the results follow.
Assay: chemical genetic growth profiling, strain panel (AID 1159580);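 also: tested at 20 µM; growth read once vehicle control cultures reached saturation at 30 °C; 1 = growth at the plate median or of vehicle wells; lower values mean less growth of the strain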
Details: growth OD

Measured: normalized growth

CC(C)=CCc1c(O)cc(C)oc1=O
inactive: S. cerevisiae deletion strains, locus YBR021W, strain FUR4, hits give low values 1.01 | S. cerevisiae deletion strains, locus YBR229C, strain ROT2, hits give low values 0.99 | S. cerevisiae deletion strains, locus YCL029C, strain bik1, hits give low values 0.97 | S. cerevisiae deletion strains, locus YDL035C, strain GPR1, hits give low values 1.11 | S. cerevisiae deletion strains, locus YDL074C, strain BRE1, hits give low values 1.12 | S. cerevisiae deletion strains, locus YDL101C, strain DUN1, hits give low values 0.998 | S. cerevisiae deletion strains, locus YDL185W, strain tfp1, hits give low values 0.961 | S. cerevisiae deletion strains, locus YDL192W, strain arf1, hits give low values 1.01 | S. cerevisiae deletion strains, locus YDR101C, strain arx1, hits give low values 1.01 | S. cerevisiae deletion strains, locus YDR150W, strain NUM1, hits give low values 1.01 | S. cerevisiae deletion strains, locus YDR162C, strain NBP2, hits give low values 1.03 | S. cerevisiae deletion strains, locus YDR318W, strain mcm21, hits give low values 0.986 | S. cerevisiae deletion strains, locus YDR388W, hits give low values 0.994 | S. cerevisiae deletion strains, locus YDR502C, strain sam2, hits give low values 0.995 | S. cerevisiae deletion strains, locus YEL061C, strain CIN8, hits give low values 1.03 | S. cerevisiae deletion strains, locus YER110C, hits give low values 0.982 | S. cerevisiae deletion strains, locus YER155C, strain BEM2, hits give low values 0.963 | S. cerevisiae deletion strains, locus YER167W, strain BCK2, hits give low values 0.991 | S. cerevisiae deletion strains, locus YGL078C, strain dbp3, hits give low values 0.981 | S. cerevisiae deletion strains, locus YGL086W, strain mad1, hits give low values 1.01 | S. cerevisiae deletion strains, locus YGL248W, strain PDE1, hits give low values 1.03 | S. cerevisiae deletion strains, locus YGR135W, strain pre9, hits give low values 1 | S. cerevisiae deletion strains, locus YGR252W, strain gcn5, hits give low values 1.03 | S. cerevisiae deletion strains, locus YHR079C, strain IRE1 (second series), hits give low values 0.962 | S. cerevisiae deletion strains, locus YHR094C, strain hxt1, hits give low values 0.978 | S. cerevisiae deletion strains, locus YHR129C, strain ARP1, hits give low values 1.02 | S. cerevisiae deletion strains, locus YHR200W, strain rpn10, hits give low values 0.975 | S. cerevisiae deletion strains, locus YIL066C, strain RNR3, hits give low values 1 | S. cerevisiae deletion strains, locus YIL073C, strain SPO22, hits give low values 1.08 | S. cerevisiae deletion strains, locus YIL125W, strain kgd1, hits give low values 0.981 | S. cerevisiae deletion strains, locus YIR030C, strain dcg1, hits give low values 0.991 | S. cerevisiae deletion strains, locus YJL095W, strain BCK1, hits give low values 1.04 | S. cerevisiae deletion strains, locus YJL134W, strain LCB3, hits give low values 0.988 | S. cerevisiae deletion strains, locus YJL168C, strain set2, hits give low values 0.967 | S. cerevisiae deletion strains, locus YJL187C, strain SWE1 (second series), hits give low values 1 | S. cerevisiae deletion strains, locus YJR043C, strain POL32, hits give low values 1.08 | S. cerevisiae deletion strains, locus YKL009W, strain mrt4, hits give low values 1.01 | S. cerevisiae deletion strains, locus YKL068W, hits give low values 0.98 | S. cerevisiae deletion strains, locus YKL085W, strain MDH1 (second series), hits give low values 0.972 | S. cerevisiae deletion strains, locus YKL085W, strain MDH1, hits give low values 0.972 | S. cerevisiae deletion strains, locus YKL190W, strain CNB1, hits give low values 1.02 | S. cerevisiae deletion strains, locus YKR001C, strain vps1, hits give low values 1.03 | S. cerevisiae deletion strains, locus YLR039C, strain RIC1, hits give low values 1.21 | S. cerevisiae deletion strains, locus YLR058C, strain SHM2, hits give low values 1.01 | S. cerevisiae deletion strains, locus YLR102C, strain apc9, hits give low values 0.953 | S. cerevisiae deletion strains, locus YLR262C, strain YPT6, hits give low values 1.19 | S. cerevisiae deletion strains, locus YLR268W, strain sec22, hits give low values 0.999 | S. cerevisiae deletion strains, locus YLR330W, strain CHS5, hits give low values 1.01 | S. cerevisiae deletion strains, locus YLR371W, strain rom2, hits give low values 0.983 | S. cerevisiae deletion strains, locus YLR418C, strain cdc73, hits give low values 0.987 | S. cerevisiae deletion strains, locus YML016C, strain PPZ1, hits give low values 0.982 | S. cerevisiae deletion strains, locus YML032C, strain rad52, hits give low values 0.994 | S. cerevisiae deletion strains, locus YML124C, strain tub3, hits give low values 0.973 | S. cerevisiae deletion strains, locus YMR078C, strain ctf18, hits give low values 0.98 | S. cerevisiae deletion strains, locus YMR223W, strain ubp8, hits give low values 0.99 | S. cerevisiae deletion strains, locus YMR307W, strain GAS1, hits give low values 1.13 | S. cerevisiae deletion strains, locus YNL067W, strain RPL9B, hits give low values 1.02 | S. cerevisiae deletion strains, locus YNL128W, strain TEP1, hits give low values 1.01 | S. cerevisiae deletion strains, locus YNL233W, strain BNI4, hits give low values 1.05 | S. cerevisiae deletion strains, locus YNL250W, strain rad50, hits give low values 0.94 | S. cerevisiae deletion strains, locus YNL271C, strain bni1, hits give low values 0.986 | S. cerevisiae deletion strains, locus YNL298W, strain CLA4, hits give low values 0.981 | S. cerevisiae deletion strains, locus YNL307C, strain MCK1, hits give low values 1 | S. cerevisiae deletion strains, locus YNL322C, strain KRE1, hits give low values 0.995 | S. cerevisiae deletion strains, locus YNR052C, strain pop2, hits give low values 0.99 | S. cerevisiae deletion strains, locus YOL006C, strain TOP1, hits give low values 1.26 | S. cerevisiae deletion strains, locus YOL012C, strain htz1 0.881 | S. cerevisiae deletion strains, locus YOL147C, strain pex11, hits give low values 0.973 | S. cerevisiae deletion strains, locus YOR061W, strain CKA2, hits give low values 0.991 | S. cerevisiae deletion strains, locus YOR069W, strain VPS5, hits give low values 0.989 | S. cerevisiae deletion strains, locus YOR136W, strain idh2, hits give low values 0.972 | S. cerevisiae deletion strains, locus YOR144C, strain elg1, hits give low values 0.964 | S. cerevisiae deletion strains, locus YOR184W, strain ser1, hits give low values 1.07 | S. cerevisiae deletion strains, locus YOR316C, strain cot1, hits give low values 0.971 | S. cerevisiae deletion strains, locus YPL055C, strain LGE1, hits give low values 1.1 | S. cerevisiae deletion strains, locus YPL241C, strain CIN2, hits give low values 0.997 | S. cerevisiae deletion strains, locus YPR119W, strain clb2, hits give low values 0.963 | S. cerevisiae deletion strains, locus YPR141C, strain kar3, hits give low values 0.954 | S. cerevisiae deletion strains, locus YPR163C, strain tif3, hits give low values 0.995 | S. cerevisiae deletion strains, locus YPR167C, strain met16, hits give low values 0.995 | S. cerevisiae deletion strains, strain wtn01, hits give low values 1.01 | S. cerevisiae strains, strain wild type, hits give low values 1.04

From PubChem BioAssay AID1159580 (chemical genetic matrix, 2015)
